{
  "source": "PubChem BioAssay (NCI)",
  "note": "“And” between values parts separate entries of the source, which are not always exact repeats. Equal values may be shown once. This is part of a sample that, as a whole, favours compounds with a hit. Of some 79,000 tested, about 15% had one in any assay. Some compounds were tested as several samples or in several runs, with calls that do not always agree. The source made the active and inactive calls. Rule as the data show it: active = growth inhibition above about 70%; inactive = the rest. *1 amine or outer side, *2 acyl side, *3 side chain or, on linkers, in order; H or OH if unused. Where a SMILES comes first, the peptide text is derived from it. Bridges are numbered along the chain shown (N, C = ends). Roman numbers before positions name the chains, in order. [ ]: non-standard residue; d: D form. Actinocin(9to1) = Cc1c2oc3c(C)ccc(C(=O)[*:1])c3nc-2c(C(=O)[*:2])c(N)c1=O; NMeY = CN[CH](Cc1ccc(O)cc1)C(=O)O; Sar = CNCC(=O)O",
  "data": [
    {"assay": "NCI Yeast Anticancer Drug Screen. Data for the mec2-1 strain (AID 157)", "conditions": "S. cerevisiae mec2-1 strain, at 50.0 µM, stronger effect = higher value", "summary_of_the_method": "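Yeast mec2-1 mutant treated with compound. Readout: growth inhibition vs vehicle controls.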", "values": [
      {"smiles": "O=C(OC(=C(c1ccccc1)c1ccccc1)c1ccccc1)c1ccccc1", "growth inhibition": "-0.2% (inactive) and -10.2% (inactive)"},
      {"smiles": "Cc1ccc(N(O)C(C)(C)C)cc1", "growth inhibition": "-17.9% (inactive) and 7.6% (inactive)"},
      {"smiles": "Cc1c2oc3c(C)ccc(C(=O)NC4C(=O)NC(C(C)C)C(=O)N5CCCC5C(=O)N(C)CC(=O)N(C)C(Cc5ccc(O)cc5)C(=O)OC4C)c3nc-2c(C(=O)NC2C(=O)NC(C(C)C)C(=O)N3CCCC3C(=O)N(C)CC(=O)N(C)C(Cc3ccc(O)cc3)C(=O)OC2C)c(N)c1=O", "note": "(centres undefined) (I: TVP[Sar][NMeY] / II: TVP[Sar][NMeY]; ester I:1-I:C, II:1-II:C; linker I:N-II:N via Actinocin(9to1); configuration not given here)", "growth inhibition": "0.3% (inactive) and 1.3% (inactive)"},
      {"smiles": "CC(O)C(O)C(O)C(O)CO", "note": "(centres undefined)", "growth inhibition": "-8.65% (inactive) and -14.4% (inactive)"},
      {"smiles": "Cc1ccc2ccccc2[n+]1C", "growth inhibition": "-7.45% (inactive) and -34.3% (inactive)"}
    ]},
    {"assay": "NCI Yeast Anticancer Drug Screen. Data for the sgs1 mgt1 strain (AID 161);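 also: 0% = growth of cultures given vehicle only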", "conditions": "S. cerevisiae sgs1 mgt1 strain, at 50.0 µM, stronger effect = higher value", "summary_of_the_method": "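Inhibition of yeast growth, normalised to vehicle-treated controls, is reported for a strain bearing genetic alterations in DNA damage repair.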", "values": [
      {"smiles": "O=C(O)C1(O)C[C@@H](O)C(O)[C@H](O)C1", "note": "(some centres undefined)", "growth inhibition": "-3.65% (inactive) and -30.1% (inactive)"},
      {"smiles": "C1CCC(N2CN(C3CCCCC3)C2)CC1", "growth inhibition": "-17.1% (inactive) and -8.8% (inactive)"},
      {"smiles": "O=P(O)(O)Oc1ccccc1", "growth inhibition": "-16.7% (inactive) and 6.55% (inactive)"},
      {"smiles": "CCOc1ccc(C=O)cc1OC", "growth inhibition": "-52.6% (inactive) and 0.25% (inactive)"},
      {"smiles": "OC1C2COC(O2)C(O)C1O", "note": "(centres undefined)", "growth inhibition": "7.4% (inactive) and -6.7% (inactive)"},
      {"smiles": "Cn1c(=O)c2[nH]cnc2n(C)c1=O", "growth inhibition": "-35.5% (inactive) and -20.8% (inactive)"},
      {"smiles": "CC1C(=O)c2cc3c(cc2CCN(C)Cc2c1ccc1c2OCO1)OCO3", "note": "(centres undefined)", "growth inhibition": "-10.2% (inactive) and 7.3% (inactive)"},
      {"smiles": "O=CC(O)C(O)C(OC1OC(CO)C(O)C(O)C1O)C(O)CO", "note": "(centres undefined) (tested in a mixture with another compound)", "growth inhibition": "94.3% (active) and 55.4% (inactive)"},
      {"smiles": "CC(C)(O)C(I)C[n+]1ccccc1", "note": "(centres undefined)", "growth inhibition": "50.5% (inactive) and -28.9% (inactive)"},
      {"smiles": "CC1(C)OC2OC(C(COS(C)(=O)=O)OS(C)(=O)=O)C(OS(C)(=O)=O)C2O1", "note": "(centres undefined)", "growth inhibition": "37.9% (inactive) and 10.2% (inactive)"},
      {"smiles": "Cc1ccc(S(=O)(=O)N(C)c2ccccc2)cc1", "growth inhibition": "-0.55% (inactive) and 10.2% (inactive)"},
      {"smiles": "CC1CC(C)(C)C2=NCCN21", "note": "(centres undefined)", "growth inhibition": "-4.8% (inactive) and 8.8% (inactive)"},
      {"smiles": "O=C1C2C3C=CC(C3)C2C(=O)N1O", "note": "(centres undefined)", "growth inhibition": "7.1% (inactive) and 11.2% (inactive)"},
      {"smiles": "C=C1C(=O)OC2/C=C(/C)C3CC(O)C(C)(CC(OC(=O)/C(C)=C/C)C12)O3", "note": "(centres undefined)", "growth inhibition": "-6.85% (inactive) and 0.45% (inactive)"},
      {"smiles": "O=C(O)C(Cc1ccc(O)cc1)NS(=O)(=O)Cc1ccccc1", "note": "(centres undefined)", "growth inhibition": "-3.1% (inactive) and 14.7% (inactive)"},
      {"smiles": "N#Cc1c(-c2ccccc2)cc(-c2ccccc2)n(C2OC(CO)C(O)C(O)C2O)c1=O", "note": "(centres undefined)", "growth inhibition": "4.85% (inactive) and -5.85% (inactive)"},
      {"smiles": "O=C1NC(=O)C(CO)(c2ccccc2)N1", "note": "(centres undefined)", "growth inhibition": "6% (inactive) and -1.85% (inactive)"},
      {"smiles": "CSCCC(NC(=O)CN)C(=O)O", "note": "(centres undefined)", "growth inhibition": "3% (inactive) and -2.45% (inactive)"},
      {"smiles": "CCCCc1ccc(OC2OC(COC(C)=O)C(OC(C)=O)C(OC(C)=O)C2OC(C)=O)cc1", "note": "(centres undefined)", "growth inhibition": "-42.8% (inactive) and -12.9% (inactive)"},
      {"smiles": "CC(C)(C)CC(C)(C)c1ccc(O)c(SSc2cc(C(C)(C)CC(C)(C)C)ccc2O)c1", "growth inhibition": "7.7% (inactive) and -8.55% (inactive)"},
      {"smiles": "CCCc1ccc(OC2OC(COC(C)=O)C(OC(C)=O)C(OC(C)=O)C2OC(C)=O)cc1", "note": "(centres undefined)", "growth inhibition": "-13.5% (inactive) and 9.65% (inactive)"},
      {"smiles": "COc1ccc(COC(=O)NCC(=O)NC(C)C(=O)NC(Cc2ccccc2)C(=O)OCc2ccccc2)cc1", "note": "(centres undefined)", "growth inhibition": "-14.9% (inactive) and -1.9% (inactive)"},
      {"smiles": "COC1OC2COC(c3ccccc3)OC2C(OC(C)=O)C1OC(C)=O", "note": "(centres undefined)", "growth inhibition": "2.1% (inactive) and 4.05% (inactive)"},
      {"smiles": "Cc1cc(Cc2cc(C)c(O)c(C(=O)O)c2)cc(C(=O)O)c1O", "growth inhibition": "2.35% (inactive) and 0.2% (inactive)"},
      {"smiles": "O=C1CCSSCCC(=O)NCCN1", "growth inhibition": "-5.75% (inactive) and 5.55% (inactive)"},
      {"smiles": "COC1C(C)OCOC2COCOC21", "note": "(centres undefined)", "growth inhibition": "4.15% (inactive) and -8.6% (inactive)"},
      {"smiles": "C[N+](C)(C)CCOC(=O)c1ccccc1CBr", "growth inhibition": "16.8% (inactive) and 85.9% (active)"},
      {"smiles": "C[N+](C)(C)CCOP(=O)(O)OP(=O)([O-])OCC1CCC(n2ccc(N)nc2=O)O1", "note": "(centres undefined)", "growth inhibition": "-18.8% (inactive) and 9.2% (inactive)"},
      {"smiles": "C/C(=N\\O)c1ccccc1", "growth inhibition": "-3.5% (inactive) and 13% (inactive)"},
      {"smiles": "O=C(CC(=O)c1cccnc1)NC(=O)c1ccccc1", "growth inhibition": "-1.35% (inactive) and -4.05% (inactive)"},
      {"smiles": "Cc1ccc(S(=O)(=O)NN)cc1", "growth inhibition": "-3.6% (inactive) and 5.7% (inactive)"},
      {"smiles": "O=c1oc2c(O)c(O)cc3c(=O)oc4c(O)c(O)cc1c4c23", "growth inhibition": "34.7% (inactive) and -10.7% (inactive)"},
      {"smiles": "C/C(=N\\NS(C)(=O)=O)C(C)(C)C", "growth inhibition": "2.35% (inactive) and 21.3% (inactive)"},
      {"smiles": "CCOC(=O)C(OC1OC(C(=O)OC)C(OC(C)=O)C(OC(C)=O)C1OC(C)=O)c1ccccc1", "note": "(centres undefined)", "growth inhibition": "-13.2% (inactive) and -11.8% (inactive)"},
      {"smiles": "O=C(OC(=C(c1ccccc1)c1ccccc1)c1ccccc1)c1ccccc1", "growth inhibition": "-4.45% (inactive) and 15.2% (inactive)"},
      {"smiles": "Cc1ccc(N(O)C(C)(C)C)cc1", "growth inhibition": "-4.3% (inactive) and 3.05% (inactive)"},
      {"smiles": "Cc1c2oc3c(C)ccc(C(=O)NC4C(=O)NC(C(C)C)C(=O)N5CCCC5C(=O)N(C)CC(=O)N(C)C(Cc5ccc(O)cc5)C(=O)OC4C)c3nc-2c(C(=O)NC2C(=O)NC(C(C)C)C(=O)N3CCCC3C(=O)N(C)CC(=O)N(C)C(Cc3ccc(O)cc3)C(=O)OC2C)c(N)c1=O", "note": "(centres undefined) (I: TVP[Sar][NMeY] / II: TVP[Sar][NMeY]; ester I:1-I:C, II:1-II:C; linker I:N-II:N via Actinocin(9to1); configuration not given here)", "growth inhibition": "-3.65% (inactive) and -1.8% (inactive)"},
      {"smiles": "CC(O)C(O)C(O)C(O)CO", "note": "(centres undefined)", "growth inhibition": "-15.2% (inactive) and -4.65% (inactive)"},
      {"smiles": "Cc1ccc2ccccc2[n+]1C", "growth inhibition": "-1.25% (inactive) and -16.4% (inactive)"}
    ]}
  ]
}
